DT40 TDP1 CPT – DT40-hTDP1 cell growth loss with CPT; Potency, µM (highest dose often 46.2 µM), for inactives: at the top dose activity change, negative = growth inhibition, hits mostly inhibitors; actives 12% (n = 420,000); chicken DT40 Tdp1-/-;hTDP1 cells + 20 nM CPT, ATP luminescence, 48 h; further: potency means the concentration at half of the fitted maximal effect; on the % scale 0 is the no-effect control and ±100 the full control effect; nearly all actives have a fitted effect of over 55% in size
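Chicken DT40 Tdp1-/- cells complemented with human TDP1, 400 cells/well, exposed to compounds plus 20 nM camptothecin for at least 48 h at 37 C; viability read as ATP content by CellTiter-Glo luminescence.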
IL-1B inflam inh – inhibitors of inflammasome signaling (IL-1 beta secretion) | THP-1 LPS/ATP IL-1B secretion, AlphaLISA, 16 h; hits give low values | activity change, % at 57.5 µM | actives 4.7% (n = 360,000) | AID 743279; in the data active means activity change below about -50%; inconclusive means mostly about -30% to -49%; further: on the % scale 0 is the no-effect control and ±100 the full control effect
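THP-1 cells pretreated 1 hr with compounds (up to 57.5 uM final), then stimulated with LPS (250 ng/mL final) plus ATP (1.25 mM final); secreted IL-1B measured by AlphaLISA after 16 hr, decreased signal indicating inhibition.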
TGFb inhibitor – blocks TGF-b signaling; HepG2 CAGA-GFP TGF-b/SMAD3 reporter, GFP fluorescence, 18 h; TGF-beta stimulated, 500 pg/mL final; Potency, µM (doses to about 46.1 µM), without a hit: at the highest dose activity, negative = inhibition, most hits filed as inhibitors; actives 1.2% (n = 410,000); AID 588855; further: potency means the concentration at half of the fitted maximal effect; on the % scale 0 is the no-effect control and ±100 the full control effect; nearly all actives have a fitted effect of over 65% in size
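TGF-beta reporter screen: HEPG2 CAGA-GFP, 1% FBS, 500 pg/mL TGF-beta final, 18 h; per-cell GFP summed per well; curves fitted and categorized by class.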
HepG2 tox – kills HepG2 cells in TGF-b inhibitor counter-screen; HepG2 CAGA-GFP viability, ATP luminescence, 18 h; Potency, µM (top dose mostly 46.1 µM), for the others: at the highest dose activity change, negative = cytotoxicity, most hits filed as cytotoxic; actives 0.76% (n = 410,000); AID 588856; further: potency means the concentration at half of the fitted maximal effect
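HepG2 CAGA-GFP cells (1000/well, DMEM with 1% FBS) received compound, then TGF-beta at 500 pg/mL final, and were incubated 18 hours at 37 degrees C. Viability was read by CellTiter-Glo luminescence. Media-only wells were set as complete cell-killing and DMSO as no toxicity.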
S-ASM inh – inhibitors of human secretory acid sphingomyelinase | P17405 | placental ASM, HMU-PC fluorogenic substrate, 60 min | Potency, µM (titrated, usually from 57.5 µM), for the others: at the highest dose activity change, negative = inhibition, actives largely listed as inhibitors | actives 0.006% (n = 340,000) | AID 504937; further: potency means the concentration at half of the fitted maximal effect
Target sequence (P17405 47-631 limits assumed): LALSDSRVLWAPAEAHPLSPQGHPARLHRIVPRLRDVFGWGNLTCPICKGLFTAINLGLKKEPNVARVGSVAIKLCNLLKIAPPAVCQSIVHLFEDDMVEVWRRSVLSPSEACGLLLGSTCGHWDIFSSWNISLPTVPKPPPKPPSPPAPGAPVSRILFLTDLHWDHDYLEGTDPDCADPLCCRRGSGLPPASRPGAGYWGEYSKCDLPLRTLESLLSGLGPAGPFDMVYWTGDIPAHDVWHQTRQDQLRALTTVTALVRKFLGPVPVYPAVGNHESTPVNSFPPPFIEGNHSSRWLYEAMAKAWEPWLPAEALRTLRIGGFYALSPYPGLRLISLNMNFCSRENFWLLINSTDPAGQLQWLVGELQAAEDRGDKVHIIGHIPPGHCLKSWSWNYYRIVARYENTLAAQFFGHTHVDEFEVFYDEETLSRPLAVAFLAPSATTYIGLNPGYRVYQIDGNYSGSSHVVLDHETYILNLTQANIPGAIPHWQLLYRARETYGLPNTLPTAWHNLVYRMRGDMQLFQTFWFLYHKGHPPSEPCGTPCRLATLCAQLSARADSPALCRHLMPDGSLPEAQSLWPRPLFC
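Steps: dispense placental human ASM, pin compound, wait 10 min at room temperature, add HMU-PC0 substrate at 9 uM final, incubate 60 min at 37 °C, add stop solution raising pH to 10, read fluorescence.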
DT40 TDP1 no CPT – qHTS for Inhibitors of human tyrosyl-DNA phosphodiesterase 1 (TDP1): qHTS in cells in absence of CPT | DT40 Tdp1-/- hTDP1 cells, no CPT, ATP luminescence, 48 h | Potency, µM (highest dose often 46.2 µM), for inactives: at the top dose activity change, negative = growth inhibition, hits mostly inhibitors | actives 15% (n = 420,000) | AID 686978, 2013; further: potency means the concentration at half of the fitted maximal effect; on the % scale 0 is the no-effect control and ±100 the full control effect; nearly all actives have a fitted effect of over 55% in size
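Compound effects on proliferation are scored in DT40 Tdp1-/-;hTDP1 cells in the absence of CPT. ATP levels (CellTiter-Glo luminescence) are recorded after a ≥48 hr, 37 °C incubation.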
Starred values were filed as active, the others as inactive; u = inconclusive; x = not tested or not shown; [ ] = another dose, or the depositor's remark. A selection: hits, their analogues and other compounds. The true share with any hit is near 19%. Unless noted, the call rests on the fitted dose curve; in most records, active means well fitted curve in the direction sought with a large enough effect; inconclusive means small, poorly fitted or top-dose-only effect, or another doubt; inactive means no such curve, though single readings can be large; an effect the other way counts as inactive or inconclusive.

SMILES	DT40 TDP1 CPT	IL-1B inflam inh	TGFb inhibitor	HepG2 tox	S-ASM inh	DT40 TDP1 no CPT
COc1ccccc1N1CCN(CC(O)COc2ccc(C)cc2C)CC1 (stereo unspecified)	u	-65*	1%	-16%	-2%	u
Cc1cc(N(C)C)nc(Nc2ccccc2)n1	-18%	-79*	11%	-11%	3%	u
CCN(CC(=O)Nc1ccc(OC)cc1)C(=O)Cc1cccs1	-1%	26	-7%	-8%	-3%	9%
Nn1c(-c2cccc(O)c2)nnc1-c1cccc(O)c1	8%	-10	-10%	1%	2%	4%
CCN(CC)c1ccc2cc(-c3nnc(-c4ccncc4)o3)c(=O)oc2c1	12µM*	9	89%	-12%	34%	21µM*
O=C(COC(=O)Cc1cccc(C(F)(F)F)c1)Nc1ccc2[nH]c(=O)[nH]c2c1	5%	15	-8%	-21%	1%	2%
CC(=O)c1cccc(NC(=O)C2Cc3c(-c4ccccc4)ccnc3O2)c1 (stereo unspecified)	21µM*	-18	3%	-48%	x	13µM*
O=C(Cn1ncc2c([nH]c3ccccc32)c1=O)NCCCN1CCN(c2ccc(F)cc2)CC1	u	x	-11%	-27%	x	u
Cc1nn(-c2ccccc2)c(C)c1C(=O)OC(C)C(=O)NC1CCCCC1C (stereo unspecified)	13µM*	23	-29%	-36%	1%	21µM*
COC(=O)COc1ccc(C2NC(=O)NC(c3ccccc3)=C2C(C)=O)cc1Br (stereo unspecified)	2%	-71*	u	-61%	-1%	0%
O=C(NCc1ccco1)C1CCN(S(=O)(=O)c2cccc([N+](=O)[O-])c2)CC1	-8%	2	0%	-5%	-2%	-1%
COC(=O)CSC1=C(C#N)C(c2cccc(F)c2)CC(=O)N1 (stereo unspecified)	u	53	u	-5%	6%	23µM*
CCOc1ccc(-c2nnc(Nc3ccc(OC)c(C(=O)N4CCCCC4)c3)c3ccccc23)cc1	u	-19	u	-23%	u	16µM*
Cn1c2ccccc2c2nnc(SCCOc3ccccc3)nc21	u	x	-23%	-36%	x	u
O=C(Nc1cccnc1)C1Cc2c(-c3cccc(F)c3)ccnc2O1 (stereo unspecified)	u	-14	9%	-5%	x	u
CCn1c(SCC(=O)Nc2ccc3c(c2)OCO3)nnc1C(C)C	1%	-8	5%	5%	5%	11%
CCOc1ccccc1-c1nnc(SCc2ccc(Cl)cc2)o1	x	x	u	-57%	x	x
O=C(Nc1ccc(Cl)cc1)Nc1nnc(CSCc2ccccc2)s1	16µM*	-3	-4%	-4%	-3%	18µM*
CCOC(=O)c1c(-c2ccc(C)o2)csc1NC(=O)CN1CCC(C(N)=O)CC1	u	-78*	u	0%	5%	u
O=C1C=C(C2CCCCC2)C(=O)c2ccccc21	21µM*	82	-24%	-17%	-5%	15µM*
COc1ccc(C(=O)Nc2ccc(N(C)Cc3ccccc3)c(C(=O)O)c2)cc1	-1%	x	6%	-5%	x	-1%
COc1ccccc1CCN=C(N)NS(=O)(=O)c1ccc(C)c(C)c1	-22%	-19	0%	3%	-1%	1%
O=C(Nc1ccc(Cl)cc1)Nc1nnc(SCc2ccc(Cl)cc2)s1	-10%	-12	-9%	-16%	3%	-14%
CCN(CC)C(=O)CSc1nc2cc(OC)c(OC)cc2c(=O)n1Cc1ccc(Cl)cc1	u	-53*	1%	-4%	-17%	18µM*
CCOC(=O)/C=c1\s/c(=C\c2c(OC)ccc3ccccc23)c(=O)n1CC(=O)NCC1CCCO1 (stereo unspecified)	u	31	75%	-5%	-14%	21µM*
SMILES	DT40 TDP1 CPT	IL-1B inflam inh	TGFb inhibitor	HepG2 tox	S-ASM inh	DT40 TDP1 no CPT
O=C(NCc1ccccc1Cl)c1ccccc1CCc1ccccc1	u	-15	5%	-4%	0%	16µM*
CCOC(=O)N1CCN(C(=O)c2ccc3c(c2)NC(=O)/C(=C\c2cccc(C)c2)S3)CC1	u	-25	-17%	-9%	-23%	13µM*
COc1ccc2c(=O)c3c(=O)n(-c4ccccc4)c(-c4ccco4)nc3oc2c1	-20%	-19	19%	13%	5%	u
CCOC(=O)C1CCN(C(=O)COc2ccc([N+](=O)[O-])cc2)CC1	u	-13	0%	-10%	-5%	-17%
Fc1ccc(NC(=S)NCc2cccnc2)cc1	18%	18	-10%	16%	3%	-4%
COc1ccc(S(=O)(=O)Nc2ccc3c(c2)N(C(C)=O)CCC3)cc1F	15µM*	x	-47%	-21%	x	18µM*
O=C(Nc1cc(C(F)(F)F)ccc1Cl)c1cc(-c2cccs2)nc2ccccc12	-11%	x	-22%	-8%	x	-29%
CC(C)c1c(C(=O)Nc2ccccc2)c(-c2ccccc2)c(-c2ccc(F)cc2)n1CC[C@@H](O)C[C@@H](O)CC(=O)O	u	x	x	x	x	15µM*
CN(CC(=O)Nc1c(Cl)cccc1Cl)C(=O)Cn1[nH]c(=O)c2ccccc2c1=O	u	6	5%	-9%	5%	-24%
Cc1ccc(NC(=O)CN2c3cccc4cccc(c34)S2(=O)=O)cc1	23µM*	-17	u	-25%	38%	u
CCC1CN(C(=O)Nc2cccc3c2CCCC3)c2cc(Cl)ccc2O1 (stereo unspecified)	u	x	u	-27%	x	21µM*
Cc1n[nH]c(=O)nc1N1CCc2ccccc2C1	-3%	3	-34%	12%	3%	18µM*
Cn1nc(C(C)(C)C)cc1NC(=O)C1(C)CCN1C(=O)CCc1ccccc1 (stereo unspecified)	u	-3	-1%	2%	x	u
COc1ccc2c(c1)C=C(CN1CCN(Cc3ccccc3C)C(CCO)C1)CO2 (stereo unspecified)	-21%	u	-15%	-27%	3%	u
O=C(Nc1ccc(-c2noc(-c3cccs3)n2)cc1)c1cccnc1	u	u	-5%	-11%	-2%	29µM*

Screens from PubChem BioAssay.
